From PubChem BioAssay
Compounds with a hit are over-represented: about 4.7% of the library has one in this group of screens.
D1 antag: blocks dopamine activation of the human D1 receptor | hit rate 3.2% among 360,000 | activity change, negative = inhibition, % at 10 µM | AID 504652 | HEK293 TREx D1 cells, calcium flux, dopamine EC80; stronger effect = lower value; in the data active means activity change below about -30%
Target sequence (P21728 whole entry, looked up): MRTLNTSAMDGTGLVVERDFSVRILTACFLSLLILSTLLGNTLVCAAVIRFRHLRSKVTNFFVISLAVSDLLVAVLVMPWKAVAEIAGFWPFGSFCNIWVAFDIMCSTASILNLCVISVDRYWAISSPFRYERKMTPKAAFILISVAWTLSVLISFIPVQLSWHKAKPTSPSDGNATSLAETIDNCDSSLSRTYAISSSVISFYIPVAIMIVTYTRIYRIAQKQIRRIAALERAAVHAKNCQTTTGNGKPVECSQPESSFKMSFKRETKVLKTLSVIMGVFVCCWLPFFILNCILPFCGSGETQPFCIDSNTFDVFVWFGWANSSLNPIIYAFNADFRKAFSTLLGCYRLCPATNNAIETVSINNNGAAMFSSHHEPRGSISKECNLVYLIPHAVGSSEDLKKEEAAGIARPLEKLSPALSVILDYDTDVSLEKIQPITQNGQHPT
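Calcium flux readout: force-coupled, inducible Hek293 Trex D1 line, cells induced overnight at 30 C with tetracycline, dye-loaded 30–90 min at RT. Antagonism scored against EC80 dopamine challenge given 180 s after compound.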
D1 agonist: human D1 receptor agonism. P21728. HEK293 T-REx D1 cells, calcium flux, agonist mode. activation, % at 2 µM. hit rate 1% among 360,000
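Agonism was scored from calcium flux recorded over 180 s (1 read/s) after pintool compound addition, following a 10-cycle baseline. Cells were inducible force-coupled HEK293 TREx D1, plated overnight at 30 C and loaded with no-wash calcium dye.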
TRHR PAM: allosterically enhances the human TRH receptor. TRHR cells, fluo-8 calcium fluorescence, EC20 TRH enhancement. enhancement, % at 2 µM. hit rate 0.66% among 360,000; in the data active means enhancement above about 30%
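Enhancer read-out: after compound pinning and an initial kinetic agonist-mode read, an EC20 of TRH (10 nM final) was injected and fluo-8 calcium signal (Ex 480/Em 530) followed at 1 s/cycle for 100 cycles in TRHR-expressing cells.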
D1 potentiator: human D1 dopamine receptor positive modulation | potentiation, % at 10 µM | hit rate 0.036% among 360,000 | AID 504651 | P21728 | HEK293 TREx D1 cells, calcium flux, dopamine EC20 potentiation; in the data active means potentiation above about 30%
TRHR ag: TRH receptor (human) agonism | P34981 | TRHR cells, calcium flux fluo-8, FDSS agonist mode | activation, % at 2 µM | hit rate 0.18% among 360,000 | AID 493084
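Agonist-mode FDSS calcium read (Ex 480/Em 530, 1 s cycles) in 1536-well TRHR cells with fluo-8 dye, after 10-cycle baseline and 23 nL compound addition; TRH at EC20 (10 nM final) added afterwards for the enhancer phase.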
Of the large screens only hits and unclear results are named; the others gave an inactive call; ! = not active in a repeat. Unless noted, no stated cut-off is given here; in the data, active means activation above about 30%; inactive means the rest.

CCOc1ccc(NC(=O)CSC2=Nc3ccccc3C3=NC(CC(=O)NCc4cccs4)C(=O)N23)cc1 (centres undefined)	none
Cc1cc(C)c2c(=O)cc(CSc3nnc(-c4ccccc4)n3C)[nH]c2c1	none
O=S(=O)(c1ccc(Cl)cc1)N1CCCCCC1	none
C=CCc1ccccc1OCCNCCCOC	D1 antag -46
CC(C)CCNC(=O)c1csc2c1CCCCC2	none
Cc1cc(C)cc(NC(=S)N2CCN(C(=O)c3ccco3)CC2)c1	D1 antag -39
Cc1cc(/C=C2\SC(=S)NC2=O)c(C)[nH]1	D1 agonist 33
COc1cccc(C(=O)Nc2ccc(N3CCN(Cc4ccccc4)CC3)cc2)c1	none
Cc1cccc(C)c1NC(=O)CSc1nccn1C	none
O=c1oc2ccc3ccccc3c2cc1-c1nnc(Nc2ccccc2F)s1	none
COc1cccc(NC(=S)NN2CCN(C)CC2)c1	none
C#CCOCCOCCOCCNc1nc(N2CCN(C(=O)CCCCCCCCCCNC(=O)[C@@H](CCSC)n3cc(CCO)nn3)CC2)nc(N2CCN(C(=O)CCCCCCCCCCNC(=O)[C@H](CCC(=O)O)n3cc(CCCCCN)nn3)CC2)n1	none
Nc1c(C(=O)N/N=C/c2cccnc2)oc2nc(-c3ccco3)cc(-c3ccco3)c12	D1 antag -31
CC(C)Oc1ccc(C(=O)Nc2cc(S(=O)(=O)N3CCOCC3)ccc2N2CCOCC2)cc1	D1 antag -40
Cc1nn2c(=O)cc(COC(=O)c3ccco3)nc2s1	none
O=C(N/N=C/c1ccc(Cl)s1)C(O)c1ccccc1 (centres undefined)	D1 antag -37.2
Cc1cccc(OCCCCn2c(C3CC(=O)N(c4ccc(C)cc4C)C3)nc3ccccc32)c1 (centres undefined)	none
O=C(Nc1nccs1)c1ccc(CSc2nnnn2-c2ccccc2)cc1	D1 antag -34
Cc1ccc(S(=O)(=O)C(CNC(=O)COc2ccc(Cl)cc2)c2ccco2)cc1 (centres undefined)	none (no result: D1 antag)
COc1cc(C)c(Cl)c(C)c1S(=O)(=O)NC1CC(C)(C)NC(C)(C)C1	TRHR PAM 39
CCCCOc1ccc(C(=O)Nc2cc(C)c(OCC(=O)N3CCOCC3)c(C)c2)cc1	D1 antag -39.5
CCC(Cn1nnc2ccccc2c1=O)NC(=O)Nc1cc(C)cc(C)c1 (centres undefined)	none
COc1ccc(OC)c(CNC(=O)CCCn2ccc3cc(S(=O)(=O)N4CCCC4)ccc32)c1	D1 antag -33!
COc1cccc(N2CC34C=CC(O3)C(C(=O)O)C4C2=O)c1 (centres undefined)	D1 antag -42
COc1ccc(C(CNC(=O)c2ccc(OC)c(S(=O)(=O)N3CCCC3)c2)N2CCCC2)cc1 (centres undefined)	none
Cc1cc2cc(C#N)c(SCC(=O)Nc3nonc3C)nc2cc1C	none
O=C(Nc1cccc(-c2nc3ccccc3s2)c1)c1cc(-n2cnnc2)ccc1Cl	none
Cc1ccc(-c2c(C(=O)N/N=C/c3ccco3)nnn2-c2nonc2N)cc1	D1 agonist 94
CCCCN(C)C1=CC2=CC(=C(C#N)C#N)CCC2CC1 (centres undefined)	D1 antag -85.1, D1 agonist 489.8, TRHR ag 261.2
CC(=O)NC12CC3CC(C1)CC(C(=O)N1CCN(S(=O)(=O)c4ccc(Cl)s4)CC1)(C3)C2	none
CCC1(c2ccc(F)cc2)NC(=O)N(CC(=O)Nc2ccccc2C)C1=O (centres undefined)	none
O=c1cc(-c2ccccc2)n2c(SCc3ccc(F)cc3)nnc2[nH]1	none (no result: D1 antag)
COc1cc(/C=C2\C(=N)N3N=CSC3=NC2=O)ccc1OS(=O)(=O)c1ccccc1[N+](=O)[O-]	D1 antag -30
COc1ccc(C)cc1NC(=O)c1cc(S(=O)(=O)N2CCCCC2)c[nH]1	none
O=C(c1c(F)cccc1F)N1CCCC(c2nc(-c3ccc(F)cc3)no2)C1 (centres undefined)	D1 antag -31.0
Cc1ccccc1OCC(O)CN(CCO)Cc1ccccc1 (centres undefined)	D1 antag -47
Cc1cccn2c(=O)c3cc(C#N)c(=N)n(CCN4CCOCC4)c3nc12	TRHR PAM 32
C=CC[C@H]1CC(C)=C[C@H](CC=C)N1C(=O)c1cc(COc2ccccc2SC)on1	D1 agonist 40
COc1cccc(/C=C/C(=O)OCC(=O)NCC2CCCO2)c1OC (centres undefined)	D1 antag -34.1
O=C(CN1C(=O)COc2ccc(Cl)cc21)Nc1ccc(F)cc1	D1 antag -34
Cc1ccc(O)c(NC(=O)CSc2n[nH]c(C)c2[N+](=O)[O-])c1	D1 antag -34
O=S(=O)(c1ccc(Cl)cc1)c1nnn2c1nc(NC1CCCCC1)c1sccc12	none
CCOC(=O)c1sc2ccccc2c1NC(=O)c1coc2ccccc2c1=O	TRHR PAM 37
Cc1ccc(C2=NN(C(=O)CNCCO)C(c3cccs3)C2)cc1 (centres undefined)	D1 antag -33
O=C(CCN1C(=O)c2ccccc2C1=O)Nc1ccc(S(=O)(=O)N2CCOCC2)cc1	none
COc1ccc(OC)c(NC(=O)C(OC(=O)CNC(=O)c2ccccc2)c2ccccc2)c1 (centres undefined)	none
Cc1ccc(C(=O)CSC2=C(C#N)C(c3ccco3)CC(=O)N2)c(C)c1 (centres undefined)	D1 antag -58, D1 agonist 63
CC(=O)c1ccc(N2CCN(S(=O)(=O)c3ccc4ccccc4c3)CC2)cc1	D1 antag -35
COc1cc2c(cc1OC)C(COc1ccccc1OC)N(C(=O)c1ccc(S(=O)(=O)N3CCCC3)cc1)CC2 (centres undefined)	none
Cc1ccc(-c2nn(CC(=O)NC3CCCCC3)c3c2cnc2ccccc23)cc1	none
Brc1[nH]nc2ccccc12	D1 antag -33.4
CCN(CCNS(=O)(=O)c1ccc2c(c1)oc(=O)n2C)c1ccccc1	D1 antag -30.9
COc1ccc(-c2cn3cccnc3n2)cc1NC(=O)c1c(F)cccc1F	D1 antag -35
Cc1cc2n(n1)CCC(=O)N2Cc1ccc(C(=O)Nc2ccc(Br)c(C)c2)cc1	none
O=C(NCCc1ccccc1)c1ccc(Cn2c(SCc3ccccc3F)nc3cccnc32)cc1	none
O=C(Nc1ccc(C(F)(F)F)cc1)c1ccccc1	D1 antag -48.9
CCOC(=O)NC1c2ccccc2Oc2ccccc21	D1 antag -33
Cc1cc2c(n1-c1ccc(C(=O)NCc3cccc(Br)c3)cc1)CCC(C)C2 (centres undefined)	D1 antag -59.7
CCCN1C(C(=O)c2ccccc2)=C(OC(=O)COc2ccc(C)cc2)c2ccccc2S1(=O)=O	none
Cc1ccc(CNC(=O)C(=O)NCC2OCCN2S(=O)(=O)c2ccc(Br)cc2)cc1 (centres undefined)	TRHR PAM 31.3
COc1ccc(N2CCN(C(=O)c3cn(CC4CCCCC4)nn3)CC2)cc1	D1 antag -34.1
CCOc1ccc(NC(=O)Cn2cc(C(=O)c3ccc(C)c(C)c3)c(=O)c3cc4c(cc32)OCCO4)cc1	none
CCOc1ccc(N2C(=O)c3ccccc3C2=O)cc1	none
CCC(CC)C(=O)Nc1c2c(nn1-c1ccc(F)cc1)CS(=O)(=O)C2	D1 antag -90.9
O=C(NC(=S)NCc1ccco1)c1ccccc1	D1 antag -31.4
O=S(=O)(c1ccc(N2CCC(c3ccc(Cl)cc3)=N2)cc1)N(CCO)CCO	D1 agonist 121
CN1CCN(S(=O)(=O)c2ccc(NC(=O)c3ccccc3Cl)cc2)CC1	D1 antag -32.6
O=C(COC(=O)C1CCN(S(=O)(=O)c2cc([N+](=O)[O-])ccc2Cl)CC1)Nc1ncc(Cl)cc1Cl	D1 antag -34
